Screening results (PubChem BioAssay)
Most compounds without a hit are left out; they make up all but 2.7% or so of the library.
Pf gametocyte – inhibitors of late stage P. falciparum gametocyte viability | P. falciparum stage V gametocytes, ATP luminescence, 24 h | inhibition, % at 10.9 µM | 150,000 tested, 0.065% active | AID 743093;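 active = inhibition above the mean plus 3 SD of compounds within the control limits, set per campaign, cut at about 38% in these data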;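 also: 0% = DMSO wells and 100% = medium only without gametocytes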
14-3-3 Bad PPI – disrupts binding of bovine 14-3-3 zeta to phospho-Bad peptide; P63103; TR-FRET 14-3-3zeta/Dy647-pBad peptide displacement, 1 h; inhibition, % at 21.7 µM; 220,000 tested, 0.71% active; AID 781;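 active = inhibition above about 70%, limit read from the data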;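 also: 0% = full 14-3-3 plus peptide FRET controls and 100% = background without 14-3-3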
Mcl1-Bid inh – Mcl-1/Bid interaction inhibition | Q07820 | TR-FRET Mcl-1/Bid-Dy647 peptide binding, 1536-well | inhibition, % at 21.7 µM | 220,000 tested, 0.97% active | AID 1021;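 active = compounds that cut the binding signal by more than half at the single screening dose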;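 also: His-tagged Mcl-1 with europium anti-His antibody binding Bid BH3 peptide; 0% = Mcl-1 plus peptide wells and 100% = peptide-only wells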
Mcl1 Noxa PPI – Mcl-1/Noxa interaction inhibition; Q07820; TR-FRET Mcl-1/Noxa peptide binding, 2 h; inhibition, % at 21.7 µM; 220,000 tested, 1.5% active; AID 1022;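 active = compounds that cut the protein-peptide binding signal by more than 50% relative to plate controls in a single-dose test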;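 also: His-tagged Mcl-1 with rhodamine Noxa BH3 peptide and terbium anti-His antibody; 0% = Mcl-1 plus Noxa peptide wells and 100% = peptide-only wells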
Mcl-1 Bim block – human Bim-Mcl-1 interaction inhibition; Bead-based flow cytometry, Bim peptide-Mcl-1 binding; inhibition, % at 10 µM; 190,000 tested, 0.1% active; AID 1009; in the data active = inhibition above about 40%;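 also: 0% = no compound tracer wells and 100% = peptide blocker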
eIF4E 4G PPI – eIF4E/eIF4G interaction inhibition in translation initiation; inhibition, % at 21.7 µM; TR-FRET eIF4E-eIF4GI(517-606) binding, 2 h; P63073+Q04637; 220,000 tested, 0.37% active; AID 782;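 active = inhibition above about 30%, limit read from the data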;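 also: 0% = full FRET control wells and 100% = background wells lacking eIF4GI fragment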
Numbers without * were called inactive; . = no result shown; [ ] = another dose, or the depositor's remark.

SMILES	Pf gametocyte	14-3-3 Bad PPI	Mcl1-Bid inh	Mcl1 Noxa PPI	Mcl-1 Bim block	eIF4E 4G PPI
CCN=C1SC(CC(=O)Nc2ccccc2OCC)C(=O)N1CC (configuration not stated)	-2.4	-12.0	-0.9	-18.2	0.0	-6.5
O=C(N/N=C/c1ccc(Cl)c([N+](=O)[O-])c1)c1cc(-c2ccc3c4c(cccc24)CC3)n[nH]1	-16.8	22.9	22.8	64.2*	.	4.1
CCn1c(SCC(=O)Nc2cccc(OC)c2)nc2ccccc2c1=O	2.4	.	.	.	.	.
O=C(Cc1cccs1)Nc1nnc(SCc2cccc3ccccc23)s1	3.5	-6.0	18.2	68.4*	-3.0	10.3
CS/C(=N\S(=O)(=O)c1cccs1)NC(=O)CSc1nc2ccccc2s1	.	73.2*	-4.8	52.8*	1.0	15.0
COc1ccccc1NS(=O)(=O)c1ccc(NN=C2CCCC2)c([N+](=O)[O-])c1	.	19.6	-2.5	13.4	-2.0	66.8*[fluorescence artefact?]
CCNc1nc(C23CC4CC(CC(C4)C2)C3)cs1	-16.7	-4.3	-18.2	17.4	0.0	1.3
CN(C)c1ccc(N=C/C=C2/N(C)c3ccccc3C2(C)C)cc1	-22.8	-20.3	-69.2	64.1*	-11.0	-0.3
O=c1c(Cl)c(N2CCN(c3ccc(F)cc3)CC2)cnn1C12CC3CC(CC(C3)C1)C2	-7.3	-3.5	-55.6	10.1	-4.0	-9.9
Cc1ccccc1-n1c(C)nnc1SCC(=O)NC1CCCc2ccccc21 (configuration not stated)	2.0	92.3*[fluorescence artefact?]	16.3	8.0	2.0	3.8
Cc1ccc(S(=O)(=O)N2CCN(C(=S)NCCc3ccccc3)CC2)cc1	-35.3	-13.2	-39.6	11.2	-1.0	-1.9
CCOc1ccc2cc(/C=C/C(=O)c3ccco3)c(Cl)nc2c1	.	10.3	59.0*	-23.1	1.0	-67.6
Cc1nc(N2N=C(c3ccc(Cl)cc3)CC2c2ccco2)sc1C(=O)N(C)C (configuration not stated)	-7.1	-7.7	-22.5	24.2	0.0	2.2
O=C1Nc2ccc(S(=O)(=O)N3CCCC3)c3cccc1c23	.	-1.5	-11.1	7.1	-3.0	-5.4
CN(C)CCCN(C(=O)c1ccc2c(c1)CCCC2)c1nc2c(F)cccc2s1	-5.4	-9.2	-9.7	56.1*	-5.0	7.2
Cc1ccc(C(=O)N/C(=C\c2ccc(C(C)C)cc2)C(=O)NCCCN2CCOCC2)cc1	-8.1	30.1	-10.9	51.1*	-1.0	2.6
O=C(NCCN1CCNCC1)c1ccccn1	.	72.5*	7.2	28.5	0.0	1.7
CNC(=O)NC(=O)C(C)OC(=O)CCCSc1nc2ccccc2s1 (configuration not stated)	9.4	0.2	-32.6	6.6	-2.0	-2.0
CC(CCc1ccccc1)NCc1ccncc1 (configuration not stated)	.	89.6*	-6.2	34.4	0.0	0.3
COC/C=C/C1=CC2=CC(=O)C(C)(OC(=O)c3ccco3)C(=O)C2=CO1 (configuration not stated)	.	8.2	-18.3	92.7*	.	18.8
O=C(Nc1cc(S(=O)(=O)N2CCCCC2)ccc1N1CCCCC1)c1ccncc1	-5.4	1.2	-18.5	-12.6	.	-12.2
COc1ccc(C(=O)CSc2nnc(CN3CCCCC3)n2-c2ccc(F)cc2)cc1OC	.	5.8	-6.3	3.2	-7.0	-3.0
C/C(=N/NC(=O)CSc1nc2ccccc2s1)c1ccncc1	21.2	-10.4	-8.9	-11.7	.	0.2
Cc1cc(C(=O)CSc2nnc(-c3ccc(OC(F)F)cc3)o2)c(C)n1Cc1cccs1	-6.8	28.4	32.0	10.7	3.0	1.9
Cc1ccc(C(C)C)c(OCc2nc(-c3nonc3N)no2)c1	.	-15.8	6.4	8.5	2.0	52.9*
COc1cc(/C=C2/C(=O)NN(c3ccc(Cl)cc3)C2=O)ccc1OC(=O)c1ccco1	-7.5	-28.2	-3.6	62.1*	3.0	-3.5
C#CCOCCOCCOCCNc1nc(N2CCN(C(=O)[C@H](Cc3ccc(O)cc3)n3cc(CCO)nn3)CC2)nc(N2CCN(C(=O)[C@H](Cc3ccc(O)cc3)n3cc(CCO)nn3)CC2)n1	.	73.0*	19.8	-30.3	-2.0	-4.8
N#CC(C#N)=C1c2cc(S(N)(=O)=O)ccc2-c2ccc(S(N)(=O)=O)cc21	10.9	81.2*	29.3	49.7	-5.0	11.3
COc1cc(/C=N/NC(=O)c2ccc(CN3c4cccc5cccc(c45)S3(=O)=O)cc2)cc(OC)c1O	-14.0	91.8*	82.2*	72.1*	0.0	1.8
O=C(N/N=C/c1cccc([N+](=O)[O-])c1)c1cc(-c2ccc3c4c(cccc24)CC3)n[nH]1	-9.3	43.4	59.7*	24.4	-5.0	2.7
